Where “and” joins values, the source holds several entries; their conditions need not be identical. Equal values may be shown once. About 83,000 compounds went through this panel and 20% of them were active in at least one assay; those are over-represented in the sample as a whole.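 Compound tested at a single concentration for 48 hours in 96-well plates; a percent growth value below 10 was scored as active.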 Calls of active or inactive are those of the source.

The record followed here is PubChem BioAssay (NCI).

Among the test systems are HCT-15 colon; HT29 colon; SNB-75 CNS; SNB-19 CNS; U251 CNS; PC-3 prostate; SK-MEL-5 melanoma; UACC-62 melanoma; LOX IMVI melanoma; SK-MEL-28 melanoma; SK-MEL-2 melanoma; EKVX NSCLC; SN12C renal; UO-31 renal; TK-10 renal; ACHN renal; CAKI-1 renal; A498 renal; CCRF-CEM leukemia; MOLT-4 leukemia.
Test in all cases: NCI-60 one-dose screen, 48 h (100 = growth as untreated, 0 = no growth, -100 = all killed)
What all share (conditions): 10 µM unless noted

On to `CN(C)c1ccc2nc3ccc(=[N+](C)C)cc-3sc2c1`, for which the growth with HCT-15 colon is 28.5% (inactive) and 36.7% (inactive); in the assay with HT29 colon, 26.6% (inactive) and 19.8% (inactive) and 74.9% (inactive); in the assay on SNB-75 CNS it was 49.4% (inactive) and 90.2% (inactive); with SNB-19 CNS it was 24.7% (inactive) and 23% (inactive) and 39.5% (inactive); in the assay with U251 CNS, 3.44% (active) and -10.6% (active) and 8.51% (active); in the assay on PC-3 prostate, 13.7% (inactive) and 19.8% (inactive) and 32.8% (inactive). The growth was -85.2% (active) and 5.71% (active) and 13.6% (inactive) with SK-MEL-5 melanoma; -19.7% (active) and 7.25% (active) and 56.5% (inactive) with UACC-62 melanoma; 7.11% (active) and 5.63% (active) and 34.6% (inactive) in the assay with LOX IMVI melanoma; 20% (inactive) and 45.9% (inactive) and 75% (inactive) with SK-MEL-28 melanoma; 20% (inactive) and 47.3% (inactive) and 79.6% (inactive) in the assay on SK-MEL-2 melanoma; 41.7% (inactive) and 46.9% (inactive) with EKVX NSCLC. The growth in the assay on SN12C renal is 24.3% (inactive) and 12.5% (inactive) and 9.23% (active); in the assay on UO-31 renal, 62.3% (inactive) and 57.2% (inactive) and 78.6% (inactive); in the assay with TK-10 renal it was 58.1% (inactive) and 73.9% (inactive) and 110% (inactive); in the assay with ACHN renal it was 24.6% (inactive) and 24.4% (inactive) and 83% (inactive); with CAKI-1 renal, 30.9% (inactive) and 23.4% (inactive) and 83.2% (inactive); in the assay with A498 renal it was 58.4% (inactive) and 75.9% (inactive). Further, the growth with CCRF-CEM leukemia is 2.85% (active) and 26.7% (inactive) and 24% (inactive); in the assay on MOLT-4 leukemia it was 24.4% (inactive) and 21.7% (inactive) and 32.9% (inactive).

Turning to `CC(O)(CC(=O)CC(=O)c1ccccc1)c1ccccc1` (stereo not given), the growth in the assay with HCT-15 colon is 70.2% (inactive) and 69.4% (inactive); in the assay on HT29 colon, 105% (inactive) and 111% (inactive); in the assay with SNB-75 CNS, 92.5% (inactive) and 126% (inactive); with SNB-19 CNS it was 95.8% (inactive) and 99.9% (inactive); with U251 CNS it was 89.2% (inactive) and 84.3% (inactive); in the assay on PC-3 prostate it was 80.9% (inactive). In addition, the growth is 98.6% (inactive) and 93.6% (inactive) with SK-MEL-5 melanoma; 101% (inactive) and 87.9% (inactive) in the assay on UACC-62 melanoma; 110% (inactive) and 82.3% (inactive) with LOX IMVI melanoma; 99.4% (inactive) and 123% (inactive) in the assay on SK-MEL-28 melanoma; 126% (inactive) and 110% (inactive) in the assay on SK-MEL-2 melanoma; 103% (inactive) with EKVX NSCLC. Further, the growth with SN12C renal is 99.3% (inactive) and 85.3% (inactive); in the assay with UO-31 renal it was 96.8% (inactive) and 94.2% (inactive); in the assay on TK-10 renal, 98.5% (inactive) and 111% (inactive); with ACHN renal it was 94.9% (inactive) and 106% (inactive); in the assay on CAKI-1 renal, 110% (inactive); in the assay with A498 renal, 79.9% (inactive). The growth with CCRF-CEM leukemia was 95.4% (inactive) and 83% (inactive); in the assay with MOLT-4 leukemia, 87.3% (inactive) and 113% (inactive).

Regarding `O=C(N/N=C/c1ccccc1)N/N=C/c1ccccc1`, the growth with HCT-15 colon is 104% (inactive) and 103% (inactive); in the assay with HT29 colon, 109% (inactive) and 105% (inactive); in the assay with SNB-75 CNS, 103% (inactive) and 88% (inactive); with SNB-19 CNS it was 105% (inactive) and 106% (inactive); in the assay on U251 CNS it was 114% (inactive) and 97.8% (inactive); in the assay with PC-3 prostate, 97.7% (inactive). In addition, the growth in the assay with SK-MEL-5 melanoma was 106% (inactive) and 94.5% (inactive); in the assay with UACC-62 melanoma, 101% (inactive); in the assay on LOX IMVI melanoma, 117% (inactive) and 103% (inactive); in the assay with SK-MEL-28 melanoma, 121% (inactive) and 113% (inactive); in the assay on SK-MEL-2 melanoma it was 123% (inactive) and 119% (inactive); in the assay with EKVX NSCLC, 104% (inactive) and 101% (inactive). Also, the growth is 103% (inactive) and 114% (inactive) in the assay with SN12C renal; 92.4% (inactive) and 102% (inactive) in the assay on UO-31 renal; 119% (inactive) and 110% (inactive) in the assay with TK-10 renal; 109% (inactive) and 111% (inactive) in the assay with ACHN renal; 92.2% (inactive) and 114% (inactive) with CAKI-1 renal; 61.3% (inactive) in the assay on A498 renal. The growth in the assay with CCRF-CEM leukemia is 98.6% (inactive) and 102% (inactive); in the assay on MOLT-4 leukemia it was 91.8% (inactive) and 113% (inactive).

As to `CCOc1ccc2cc(-c3nn(CC4CCNCC4)c4ncnc(N)c34)ccc2c1`, the growth is 81.7% (inactive) and 29.8% (inactive) with HCT-15 colon; 69.6% (inactive) and 18.5% (inactive) with HT29 colon; 52.9% (inactive) and 24.8% (inactive) in the assay with SNB-75 CNS; 102% (inactive) and 65.9% (inactive) in the assay on SNB-19 CNS; 83.3% (inactive) and 40.2% (inactive) in the assay on U251 CNS; 78% (inactive) and 31.4% (inactive) with PC-3 prostate. Besides, the growth is 90.5% (inactive) and -2.12% (active) in the assay with SK-MEL-5 melanoma; 14.7% (inactive) in the assay with UACC-62 melanoma; 83% (inactive) and 5.47% (active) in the assay with LOX IMVI melanoma; 104% (inactive) and -35.3% (active) in the assay with SK-MEL-28 melanoma; 108% (inactive) in the assay with SK-MEL-2 melanoma; 101% (inactive) and 55.6% (inactive) in the assay with EKVX NSCLC. Moreover, the growth in the assay with SN12C renal is 82.9% (inactive) and 28.9% (inactive); with UO-31 renal, 68.8% (inactive) and 45.7% (inactive); in the assay on TK-10 renal it was 77.1% (inactive) and 80.5% (inactive); with ACHN renal, 102% (inactive) and 49.5% (inactive); in the assay with CAKI-1 renal, 95.4% (inactive) and 81.9% (inactive); in the assay with A498 renal, 73% (inactive) and 37% (inactive). Also, the growth in the assay with CCRF-CEM leukemia was 88.4% (inactive) and 9.5% (active); in the assay with MOLT-4 leukemia, 66.1% (inactive) and -12.1% (active).

For `Cc1cc(O)c(C(C)C)cc1S(=O)(=O)O` (tested in a mixture with another compound), the growth is 96.7% (inactive) and 7.09% (active) and 99.5% (inactive) in the assay with HCT-15 colon; 100% (inactive) and -3.9% (active) and 109% (inactive) in the assay on HT29 colon; 84.1% (inactive) and 10.4% (inactive) and 80.2% (inactive) in the assay on SNB-75 CNS; 103% (inactive) and 35.4% (inactive) and 100% (inactive) with SNB-19 CNS; 90.3% (inactive) and 9.28% (active) and 102% (inactive) in the assay with U251 CNS; 96.1% (inactive) and 19.8% (inactive) and 81.7% (inactive) in the assay with PC-3 prostate. Also, the growth in the assay with SK-MEL-5 melanoma was 96.6% (inactive) and -34% (active) and 99.9% (inactive); in the assay on UACC-62 melanoma it was 87.4% (inactive) and 32.5% (inactive) and 91.3% (inactive); in the assay with LOX IMVI melanoma, 92.1% (inactive) and 0.911% (active) and 107% (inactive); in the assay on SK-MEL-28 melanoma, 110% (inactive) and 40.6% (inactive) and 107% (inactive); in the assay on SK-MEL-2 melanoma, 99.6% (inactive) and 54% (inactive) and 112% (inactive); with EKVX NSCLC, 93.2% (inactive) and 29.5% (inactive). In addition, the growth is 92.4% (inactive) and 22.6% (inactive) and 102% (inactive) in the assay on SN12C renal; 90.7% (inactive) and -18.5% (active) and 77.4% (inactive) in the assay with UO-31 renal; 87.8% (inactive) and 33.8% (inactive) and 132% (inactive) in the assay on TK-10 renal; 91.8% (inactive) and 10.8% (inactive) and 92.4% (inactive) in the assay with ACHN renal; 67.7% (inactive) and 12.1% (inactive) and 74.4% (inactive) in the assay on CAKI-1 renal; 103% (inactive) and -18.3% (active) and 112% (inactive) in the assay with A498 renal. The growth in the assay on CCRF-CEM leukemia is 94.5% (inactive) and 16.4% (inactive); in the assay on MOLT-4 leukemia, 118% (inactive) and 9.88% (active) and 107% (inactive).

`CC(C)(C)c1ccc(O)c(CNC2CCCCC2)c1`: the growth in the assay on HCT-15 colon is 108% (inactive) and 84.5% (inactive); in the assay on HT29 colon it was 79.1% (inactive) and 95.2% (inactive); in the assay with SNB-75 CNS, 86% (inactive) and 82.8% (inactive); in the assay with SNB-19 CNS, 89.2% (inactive) and 90.9% (inactive); in the assay on U251 CNS it was 97.6% (inactive) and 88% (inactive); in the assay with PC-3 prostate, 82.5% (inactive) and 83.8% (inactive). Further, the growth was 92.6% (inactive) and 79.2% (inactive) with SK-MEL-5 melanoma; 96.6% (inactive) and 79.7% (inactive) in the assay with UACC-62 melanoma; 86.2% (inactive) and 97.6% (inactive) in the assay with LOX IMVI melanoma; 105% (inactive) and 98.3% (inactive) in the assay with SK-MEL-28 melanoma; 94.6% (inactive) in the assay on SK-MEL-2 melanoma; 108% (inactive) in the assay with EKVX NSCLC. For the same compound, the growth with SN12C renal is 102% (inactive) and 91.4% (inactive); in the assay on UO-31 renal, 65.7% (inactive) and 78.9% (inactive); in the assay on TK-10 renal it was 92.4% (inactive); in the assay on ACHN renal, 116% (inactive) and 91.3% (inactive); in the assay with CAKI-1 renal, 111% (inactive) and 97.5% (inactive); in the assay with A498 renal, 110% (inactive) and 91.8% (inactive). Besides, the growth was 91.8% (inactive) and 86.6% (inactive) in the assay on CCRF-CEM leukemia; 98.1% (inactive) and 81.2% (inactive) with MOLT-4 leukemia.

Take `Cn1c(=O)c2[nH]c(CCCCCCCCc3nc4ccccc4[nH]3)nc2n(C)c1=O`: the growth is 80.1% (inactive) and 96.1% (inactive) with HCT-15 colon; 99% (inactive) and 85.6% (inactive) in the assay on HT29 colon; 93.5% (inactive) and 80.5% (inactive) with SNB-75 CNS; 66.9% (inactive) and 65.4% (inactive) in the assay on SNB-19 CNS; 72.5% (inactive) and 80.2% (inactive) in the assay with U251 CNS; 48.3% (inactive) and 87.3% (inactive) in the assay on PC-3 prostate. For the same compound, the growth with SK-MEL-5 melanoma was 3.01% (active) and 12.2% (inactive); in the assay with UACC-62 melanoma it was 59.1% (inactive); in the assay on LOX IMVI melanoma, 58.3% (inactive) and 55.9% (inactive); in the assay on SK-MEL-28 melanoma it was 88.9% (inactive); in the assay with SK-MEL-2 melanoma it was 79.3% (inactive) and 107% (inactive); in the assay on EKVX NSCLC it was 42% (inactive) and 55.1% (inactive). For the same compound, the growth in the assay with SN12C renal is 81.2% (inactive) and 68% (inactive); in the assay with UO-31 renal, 73.9% (inactive) and 74.9% (inactive); in the assay with TK-10 renal, 84% (inactive) and 90.3% (inactive); with ACHN renal, 61.1% (inactive) and 69% (inactive); in the assay with CAKI-1 renal it was 49.7% (inactive) and 57.9% (inactive); in the assay with A498 renal it was 55.7% (inactive) and 78.8% (inactive). Further, the growth in the assay on CCRF-CEM leukemia is 69.6% (inactive) and 66.4% (inactive); in the assay with MOLT-4 leukemia it was 41% (inactive) and 41.7% (inactive).
